The whole screen tested about 4,800 compounds, of which about 410 (8.5%) showed an effect of 50% or more. The sample holds strong results, similar compounds and a random draw of the others, so the mix is not that of the screen.
Each compound was assayed on Plasmodium falciparum (assay: Confirmatory screen in NF54 pLDH assay, in single point, at 2uM, 72h). Details: timepoint 72 hour.
Format: functional, Erythrocyte

Question: With `CCn1cc(-c2cccc(C(=O)N[C@@H](C)CN3CCc4ccccc4C3)c2)cn1` as the compound, how does the “% Inhibition” value read?
Answer: 38%

Question: Which “% Inhibition” value does the source give for `CCN1C[C@H](Nc2nc(C)nc3sccc23)[C@@H](OC)C1` here?
Answer: 101%

Question: `OC1(c2ccc(Cl)cc2)CCN(C[C@@H]2CCCN3CCCC[C@H]23)CC1` was tested. Which “% Inhibition” value did it give?
Answer: 88%

Question: With `CN(C)Cc1cccc(CCNCc2csc(-c3ccc(C(F)(F)F)cc3)n2)c1` as the compound, how does the “% Inhibition” value read?
Answer: 88%

Question: `COc1ccc2c(C)cc(NCCCN3CCC[C@H](C(N)=O)C3)nc2c1` was tested. Which “% Inhibition” value did it give?
Answer: 100%

Question: How did the “% Inhibition” value turn out when `NCCCCc1c(-c2cccnc2)[nH]c2c(Cl)cc(Cl)cc12` was run?
Answer: 75%

Question: With `COc1ccnc(NCCCc2nc(-c3ccncc3)cs2)n1` as the compound, how does the “% Inhibition” value read?
Answer: 64%

Question: How did the “% Inhibition” value turn out when `O[C@@]1(c2c[nH]nn2)CCN(c2ccnc3cc(Cl)ccc23)C1` was run?
Answer: 98%

Question: How did the “% Inhibition” value turn out when `c1ccc2c(c1)CN(c1ncnc3[nH]ccc13)CC1(CCOCC1)O2` was run?
Answer: -5%

Question: How did the “% Inhibition” value turn out when `c1ccc(CCC23CN(Cc4ccccn4)CC2CN(Cc2ccns2)C3)cc1` (stereo unspecified) was run?
Answer: 88%

Question: For `O=C(NCCN1CCCCC1)c1cccc(-c2cnc3ccc(F)cn23)c1`, which “% Inhibition” value is on record?
Answer: 21%

Question: With `Nc1ccc(-c2cc(OC(F)(F)F)ccc2O)cn1` as the compound, how does the “% Inhibition” value read?
Answer: 14%

Question: For `CN1CCC(Oc2ccc(NC(=O)c3cn4ccnc4s3)cn2)CC1`, which “% Inhibition” value is on record?
Answer: 92%

Question: For `Cc1cc(N2CCC(NCCCN3CCCc4ccccc43)CC2)nc(N)n1`, which “% Inhibition” value is on record?
Answer: 88%

Question: For `Cc1cc(N2CCC(NCCc3c[nH]cn3)CC2)nc(-c2ccccc2)n1`, which “% Inhibition” value is on record?
Answer: 11%

Question: For `Cc1cc(O)c(Cl)cc1-c1ccc2nccc(N)c2c1`, which “% Inhibition” value is on record?
Answer: 100%

Question: For `Cc1ccc2nccc(N3CCC(N4CCC(O)CC4)CC3)c2c1`, which “% Inhibition” value is on record?
Answer: 12%

Question: For `CCOc1ccc2nc(N3CCC(N4CCC([C@H](O)c5cccnc5)CC4)CC3)nc(C)c2c1`, which “% Inhibition” value is on record?
Answer: 8%

Question: For `Nc1cc(N2CCC(c3nc4cc(F)ccc4[nH]3)CC2)nc(N2CCOCC2)n1`, which “% Inhibition” value is on record?
Answer: 42%

Question: For `COc1ccc2[nH]cc(C3=CCN(c4ccc5nnc(-c6ccccc6F)n5n4)CC3)c2c1`, which “% Inhibition” value is on record?
Answer: 41%

Question: `Fc1cccc(Cl)c1CN1CCC(NC[C@H]2CCCOC2)CC1` was tested. Which “% Inhibition” value did it give?
Answer: 21%

Question: How did the “% Inhibition” value turn out when `COCCN1CCC[C@@]2(CCN(c3ccnc4cc(Cl)ccc34)C2)C1` was run?
Answer: 101%

Question: `COC(CN(Cc1nc(N)nc(Nc2ccc(C)cc2)n1)Cc1nc(N)nc(Nc2ccc(C)cc2)n1)OC` was tested. Which “% Inhibition” value did it give?
Answer: 94%

Question: With `Brc1ccc2[nH]c3c(c2c1)CCCC3NC1CCc2[nH]cnc2C1` (stereo unspecified) as the compound, how does the “% Inhibition” value read?
Answer: 104%

Question: `Cc1ccc2[nH]cc(-c3cc(N4CCOCC4)nc(N)n3)c2c1` was tested. Which “% Inhibition” value did it give?
Answer: 55%

Question: Which “% Inhibition” value does the source give for `CCOc1cc2nccc(N3C[C@H]4CN(C)C[C@H]4C3)c2cc1OCC` here?
Answer: 96%

Question: For `Cc1ccc2nc(CCCNC3CCN(c4cc(C)nc(N)n4)CC3)oc2c1`, which “% Inhibition” value is on record?
Answer: 59%

Question: With `CC(C)(C)n1ncc2c(NCc3ccc4cccnc4c3O)ncnc21` as the compound, how does the “% Inhibition” value read?
Answer: 37%

Question: Which “% Inhibition” value does the source give for `CCOc1ccc2nc(CN(CC)CC3CCN(C4CCN(C)CC4)CC3)ccc2c1` here?
Answer: 99%

Question: Which “% Inhibition” value does the source give for `CN(C)CCN1CCC(NC2CCC(O)(c3cccc(Cl)c3)CC2)CC1` (stereo unspecified) here?
Answer: 33%

Question: `CN(Cc1cn(CC(N)=O)c2ccccc12)CC1CCN(CCc2ccc(F)cc2)CC1` was tested. Which “% Inhibition” value did it give?
Answer: 41%

Question: For `Cc1cc(NCCCN2CCC[C@H](O)C2)c2cc(F)ccc2n1`, which “% Inhibition” value is on record?
Answer: 31%

Question: `Cc1cc(O)c(Cl)cc1-c1cccc2c(N)ccnc12` was tested. Which “% Inhibition” value did it give?
Answer: 94%

Question: With `NC(=O)[C@]1(O)CCN(c2ccnc3ccc(Oc4ccccc4)cc23)C1` as the compound, how does the “% Inhibition” value read?
Answer: 33%

Question: Which “% Inhibition” value does the source give for `Cc1ccc(-c2cccc3c(C(=O)NCCCN4CCC(N5CCCCC5)CC4)cc(C)nc23)cc1` here?
Answer: 103%

Question: `CCN1CCN([C@H]2CCN(c3ccnc4ccncc34)C2)CC1` was tested. Which “% Inhibition” value did it give?
Answer: 98%

Question: How did the “% Inhibition” value turn out when `CCc1ccc2ncnc(NCCCN3CCN(CCO)CC3)c2c1` was run?
Answer: 85%

Question: With `CCNc1cc(C)nc(NCCNC(=O)Nc2cc(F)cc(F)c2)n1` as the compound, how does the “% Inhibition” value read?
Answer: 92%

Question: With `CC(CNc1nc(NCC(C)N2CCOCC2)c2cc(Cl)ccc2n1)N1CCOCC1` (stereo unspecified) as the compound, how does the “% Inhibition” value read?
Answer: 102%

Question: `c1cc(CNC2CCN(C[C@H]3CCOC3)CC2)c2cc[nH]c2c1` was tested. Which “% Inhibition” value did it give?
Answer: -13%

Question: For `Cc1cc(N2CCC(Nc3ccnc4ccncc34)CC2)nc(C)n1`, which “% Inhibition” value is on record?
Answer: 7%

Question: How did the “% Inhibition” value turn out when `CCNc1nc(C)cc(Nc2ccc(NC(=O)Nc3ccc(F)cc3F)cc2)n1` was run?
Answer: 99%

Question: `Oc1ccc(OC(F)(F)F)cc1-c1ccc2nccn2n1` was tested. Which “% Inhibition” value did it give?
Answer: 92%

Question: Which “% Inhibition” value does the source give for `COCCN1CC[C@H](CN(C)c2ccnc3cc(Cl)ccc23)C1` here?
Answer: 102%

Question: With `Cc1noc(-c2ccnc(NC[C@@H](c3ccccn3)N3CCOCC3)c2)n1` as the compound, how does the “% Inhibition” value read?
Answer: 100%

Question: How did the “% Inhibition” value turn out when `Clc1cccc(N2CC[C@H](CNC3CCN(Cc4ccco4)CC3)C2)c1` was run?
Answer: 97%
